IMPase Li cell = qHTS Assay for Identifying the Cell-Membrane Permeable IMPase Inhibitors: Potentiation with Lithium. CHO-M1 cells, IP1 TR-FRET (IP-One), carbachol + lithium. Potency, µM (top dose mostly 59.4 µM), for the others: at the top dose activity, negative = IMPase inhibition, actives largely listed as inhibitors. 0.35% of 210,000 active;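 note: IP1 builds up when IMPase is blocked and the TR-FRET signal falls; potency is the fitted concentration of half-maximal effect; plate controls were basal vehicle for no effect and high inhibitor control for full effect; nearly all actives have a fitted effect of over 50% in size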
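Lithium-sensitised IP1 accumulation assay; M1-expressing CHO cells treated 30 min at 37C with compound. Competitive antibody detection by time-resolved FRET followed a 10 min room-temperature lysis step.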
NPSR antag = qHTS Assay for Antagonists of the Neuropeptide S Receptor: cAMP Signal Transduction; CHO-NPSR cells, cAMP TR-FRET, antagonist mode; Potency, µM (top dose mostly 38.3 µM), inactives show top-dose activity change, negative = inhibition, usual class: inhibitors; 1% of 220,000 active; note: potency is the fitted concentration of half-maximal effect; % is set by controls: 0 for no effect and ±100 for the full control effect; nearly all actives have a fitted effect of over 50% in size
PNC assembly inh = High Content Assay for Compounds that inhibit the Assembly of the Perinucleolar Compartment; activity change (PNC), negative = inhibition, % at 10 µM; 3.1% of 140,000 active; PC3M PTB-GFP, PNC prevalence imaging, 16 h; active compounds read low;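 active = readout at or below -70, meaning at least 70% loss of cells showing the perinucleolar compartment, a nuclear body marking cancer cells; inconclusive = readout between -30 and a set limit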;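 note: plate controls were DMSO wells for no effect and camptothecin positive control wells for full effect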
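Compounds are pinned in duplicate onto adhered PC3M cells stably expressing GFP-tagged PTB and incubated 16 h at 37 C. Cells are then fixed, nuclei stained with Hoechst, and PNC-positive cells counted.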
HttQ103 aggreg = qHTS Multiplex Assay to Identify Dual Action Probes in a Cell Model of Huntington: Aggregate Formation (GFP); PC12 HttQ103-GFP aggregates, Acumen cytometry, 40 h; Potency, µM (titrated, usually from 46.1 µM), inactives show at the highest dose activity change, negative = inhibition, most hits filed as inhibitors; 1.1% of 220,000 active; note: potency is the fitted concentration of half-maximal effect; % is set by controls: 0 for no effect and ±100 for the full control effect; nearly all actives have a fitted effect of over 60% in size
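Multiplexed with ATP-based cell death, this channel scores GFP aggregates in PC12 cells expressing inducible HTTex1-Q103-GFP. Induction used 100 nM tebufenozide; compounds were tested in concentration series.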
HTT cytoprotect = qHTS Multiplex Assay to Identify Dual Action Probes in a Cell Model of Huntington: Cytoprotection (ATP); PC12 HTT-Q103 induced, cytoprotection, ATP luminescence, 40 h; 0.14% of 230,000 active; Potency, µM (highest dose often 56.4 µM), without a hit: cytoprotection (ATP increase), actives largely listed as activators; note: potency is the fitted concentration of half-maximal effect; % of control where 0% means no effect; nearly all actives have a fitted effect of over 45% in size
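Readout: ATPlite luminescence (ATP level). Model: stable PC12, inducible Htt exon1 Q103-GFP. Inducer: tebufenozide, 100 nM final. Compounds: dose series. No G418 in medium.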
IMPase cell inh = qHTS Assay for Identifying the Cell-Membrane Permeable IMPase Inhibitors. Inositol monophosphatase 1 (Rattus norvegicus), P97697. CHO-M1 cells, IP1 accumulation, HTRF TR-FRET ratio. inhibition (IP1 accumulation), % at 46.1 µM. 120,000 tested, under 10 active; active = well fitted curve in the direction sought with a large enough effect in the signal ratio, not every such curve was filed as active; inconclusive = small, poorly fitted or top-dose-only effect, or a change in a side signal; inactive = no such curve, though single readings can be large or run the other way; the % refers to the signal ratio;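 note: cells stimulated with carbachol in lithium chloride buffer; plate controls were DMSO basal wells for no effect and reference inhibitor wells for full effect; higher means more IMPase inhibition seen as more IP1 and lower FRET ratio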
Target sequence (P97697 whole entry, looked up): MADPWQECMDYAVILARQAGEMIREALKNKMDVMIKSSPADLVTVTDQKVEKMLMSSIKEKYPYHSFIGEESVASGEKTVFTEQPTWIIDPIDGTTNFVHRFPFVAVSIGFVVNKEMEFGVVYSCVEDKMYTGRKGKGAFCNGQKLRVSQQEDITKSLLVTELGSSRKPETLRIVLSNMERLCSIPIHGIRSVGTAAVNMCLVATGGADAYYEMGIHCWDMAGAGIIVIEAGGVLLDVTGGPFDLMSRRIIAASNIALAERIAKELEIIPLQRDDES
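Elevated IP1 in lysates lowers TR-FRET signal (665/620 ratio and 620 channel reported). Cells were CHO-M1, given carbachol (50 uM as added) plus 50mM LiCl, pH 7.4, 30 min, 37C; compounds titrated up to 46 uM; AC50 by Hill equation.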
Numbers without * were called inactive; ? = inconclusive; . = no result shown; [ ] = another dose, or the depositor's remark. Hits are enriched below; roughly 3.4% of the tested compounds scored in any of these assays. Unless noted, calls come from the whole dose curve; as a rule, active = well fitted curve in the direction sought with a large enough effect; inconclusive = small, poorly fitted or top-dose-only effect, or another doubt; inactive = no such curve, though single readings can be large; an effect the other way counts as inactive or inconclusive.

SMILES	IMPase Li cell	NPSR antag	PNC assembly inh	HttQ103 aggreg	HTT cytoprotect	IMPase cell inh
Cc1cc(Cl)ccc1NC(=O)CCC(=O)O	-2.9%	9.4%	-83.5*	1.7%	.	.
CCN(CC)S(=O)(=O)c1ccc(-c2nnco2)cc1	2.0%	-6.4%[46.1 µM]	-100.0*	-29.2%	1.5%[10 µM]	-2.9
O=C1C2C3C=CC(C3)C2C(=O)N1/N=C/c1ccc(-c2ccccc2[N+](=O)[O-])o1 (stereo not drawn)	10.8%	-9.1%	?	2.1%	-46.2%[0.074 µM]	.
CN(C)c1nc(=NCc2ccco2)ss1	.	?	.	0.891µM*	-92.4%[10 µM]	.
CCN(CCCNC(=O)CCNC(=O)Cn1ccc2ccccc2c1=O)c1ccccc1	12.7%[38.3 µM]	12.1%[46.1 µM]	-94.3*	9.9%	2.2%[10 µM]	1.8
CC1(C)C(=O)Nc2ccccc2N1C(=O)COC(=O)c1ccc(Cl)c(S(=O)(=O)NCc2ccccc2)c1	13.7%[38.3 µM]	-25.6%[46.1 µM]	46.0	-9.6%	-1.8%	6.3
CCn1cc(Br)c(C(=O)Nc2ccc(F)c(Cl)c2)n1	-3.5%[38.3 µM]	-12.8%[46.1 µM]	?	-8.1%	-15.8%	13.6
COC(=O)c1ccc(C(NC(=O)OCc2ccccc2)/C(I)=C/[C@@H](C)C(=O)NCc2ccncc2)cc1 (stereo partly drawn)	4.4%	.	.	.	-21.1%	.
CCOC(=O)C1(C(=O)O)NC(=O)CC1c1ccccc1 (stereo not drawn)	6.1%[38.3 µM]	-3.1%[46.1 µM]	-95.2*	10.7%	-10.8%	2.6
O=C1c2cccc3cccc(c23)C(=O)N1c1ccncc1	4.5%	-1.5%[46.1 µM]	-100.0*	-29.4%	25.2%[10 µM]	-3.0
CC(C)C(c1nnnn1C1CCCC1)N1CCCc2ccccc21 (stereo not drawn)	14.4%	?	-100.0*	-27.2%	22.3%[10 µM]	-5.7
O=C(c1c(F)cccc1F)N1CCN(c2ccccc2F)CC1	2.9%[38.3 µM]	-1.9%[46.1 µM]	-82.0*	-25.4%	-34.0%	15.5
CCn1cc(Br)c(C(=O)Nc2ccc(Cl)cc2Cl)n1	37.9%[38.3 µM]	-14.9%[46.1 µM]	-113.4*	13.5%[9.22 µM]	-5.0%	4.1
CS(=O)(=O)N1CCN(c2ccccc2NC(=O)c2ccc(-c3ccc(Cl)cc3Cl)o2)CC1	10.2%[38.3 µM]	3.16µM*	?	10.8%	2.8%[10 µM]	1.2
COC(=O)C1(C(=O)OC)C/C=C\C/C=C\c2ccccc2[C@@H]1C[N+](=O)[O-]	10.5%	.	.	.	6.5%	.
CCOC(=O)OCC1OC(C#Cc2ccc(C(C)(C)C)cc2)C=CC1OC(=O)OCC (stereo not drawn)	.	.	.	.	-19.4%[10 µM]	.
COCCN(CCOC)c1nc(C)nc2c1nc(-c1ccccc1)n2CCCN1CCCCC1C (stereo not drawn)	13.3%	.	.	.	9.1%	.
O=C(NCC1CCCO1)c1ccc2c(=O)n(Cc3ccco3)c(SCC(=O)N3CCCC3)nc2c1 (stereo not drawn)	-4.0%[38.3 µM]	-4.4%[46.1 µM]	39.5	-8.1%	7.2%	0.6
Cc1ccc(S(=O)(=O)Nc2ccc(C(OC(=O)c3ccccc3[N+](=O)[O-])(C(F)(F)F)C(F)(F)F)cc2)cc1	17.1%	?	-108.4*	17.7%	5.3%[10 µM]	.
COc1ccc(C(=O)c2ccc(N(C)C)cc2)c2ccccc12	5.5%	?	-96.6*	?	-71.7%[10 µM]	-5.7
CC1CCN(c2nnc(N3CCC(C)CC3)c3ccccc23)CC1	-5.1%	27.3%	.	2.5%[9.22 µM]	-1.7%	.
Cc1cc(C)c(S(=O)(=O)OC[C@H]2C=CC[C@@H](CCC[C@H]3O[C@H](C(=O)OC(C)C)CC[C@@H]3C)O2)c(C)c1	17.5%	.	.	.	-2.9%	.
CC1Cc2cc(/C(O)=C3/C(=O)C(=O)N(CCCn4ccnc4)C3c3cccnc3)ccc2O1 (stereo not drawn)	11.2µM*	14.1%[46.1 µM]	13.3	1.8%	3.0%	-20.1
c1cnc2ccc(C(c3nnnn3C3CCCCC3)N3CCCCC3)cc2c1 (stereo not drawn)	14.1%	-14.9%[46.1 µM]	-100.0*	-14.0%	0.4%[10 µM]	1.5
